A selection: hits, their analogues and other compounds. The true share with any hit is near 7.9%.
KB-3-1 cytotox: qHTS assay for MDR1-selective chemotherapeutics: Primary screen using the parental adenocarcinoma cell KB-3-1. 400,000 tested, 1.4% active. AID 1347075, 2019. KB-3-1 viability, CellTiter-Glo ATP luminescence, 72 h. Potency, µM (series often up to 46.1 µM), actives largely listed as cytotoxic; also: % is scaled to controls: 0 for no effect and ±100 for the full control effect; nearly all actives have a fitted effect of over 60% in size
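Multi-concentration cytotoxicity screen in KB-3-1 cells grown in DMEM lacking phenol red with 10% FBS. After 72 h at 37 °C with compound, ATP-dependent luminescence was recorded.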
MCF10A rerep: A quantitative high throughput screen for small molecules that induce DNA re-replication in MCF 10a normal breast cells. MCF 10A DNA re-replication, Hoechst nuclear intensity, 48 h. Potency, µM (top dose mostly 46.1 µM), for inactives: top-dose activity, positive = re-replication, hits mostly activators. 350,000 tested, 2.9% active. AID 624296, 2012; also: % of control where 0% means no effect; nearly all actives have a fitted effect of over 50% in size
HT1080 IDH1KD tx: qHTS for induction of synthetic lethality in tumor cells producing 2HG: qHTS for the HT-1080-IDH1KD cell line; 360,000 tested, 2% active; AID 686971, 2013; Potency, µM (highest dose often 46.1 µM), without a hit: at the highest dose activity, negative = toxicity, most hits filed as cytotoxic; HT-1080 IDH1 knockdown viability, ATP luminescence, 48 h;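 also: 0% = DMSO wells and -100% = cell-free medium wells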
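Viability of IDH1-knockdown HT-1080 fibrosarcoma cells was assessed by CellTiter-Glo after 48 h at 37 °C with titrated compound; concentration-effect curves were classified by fit quality and response size.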
HT1080-NT tox: qHTS for induction of synthetic lethality in tumor cells producing 2HG: qHTS for the HT-1080-NT fibrosarcoma cell line; HT-1080-NT fibrosarcoma viability, CellTiter-Glo ATP luminescence, 48 h; Potency, µM (highest dose often 46.1 µM), without a hit: top-dose activity, negative = less viability, actives largely listed as cytotoxic; 360,000 tested, 1.6% active; AID 686970, 2013;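 also: NT is the 2HG producing partner of a matched IDH1 knockdown line; 0% = DMSO-treated cells and -100% = media-only wells without cells; nearly all actives have a fitted effect of over 55% in size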
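Read-out is CellTiter-Glo luminescence after 10 minutes at room temperature, following 48 hours' compound treatment of HT-1080-NT cells (750 cells/well, RPMI, 5% FBS, 37 degrees C).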
SW480 rereplic: A quantitative high throughput screen for small molecules that induce DNA re-replication in SW480 colon adenocarcinoma cells | SW480 DNA re-replication, Hoechst DNA content imaging, 48 h | Potency, µM (doses to about 46.1 µM), for the others: top-dose re-replication activation, most hits filed as activators | 340,000 tested, 1.8% active | AID 624297, 2012; also: % of control where 0% means no effect; nearly all actives have a fitted effect of over 55% in size
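First, 250 cells per well were seeded. Next, compound or vehicle (23 nL) was pinned in, plates sat 48 hr at 37 C. Finally Hoechst was added for 40 min before fluorescence scanning.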
KB-V1 MDR tox: qHTS assay for MDR1-selective chemotherapeutics: Primary screen using the drug-selected MDR subline cells KB-V1. KB-V1 MDR cells viability, CellTiter-Glo, 72 h. Potency, µM (top dose mostly 46.1 µM), hits mostly cytotoxic. 400,000 tested, 3.4% active; also: % is scaled to controls: 0 for no effect and ±100 for the full control effect; nearly all actives have a fitted effect of over 60% in size
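Cytotoxicity via CellTiter-Glo luminescence after 72 h compound exposure at 37 degrees C. Cells: drug-selected KB-V1 line, DMEM phenol-red free plus 10% FBS. Compounds tested at multiple concentrations; normalized data fitted to concentration-effect curves.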
Starred values were filed as active, the others as inactive; i = inactive; ? = inconclusive; · = not tested or not shown. Calls follow the shape of the dose curve; as a rule, active = well fitted curve in the direction sought with a large enough effect; inconclusive = small, poorly fitted or top-dose-only effect, or another doubt; inactive = no such curve, though single readings can be large; an effect the other way counts as inactive or inconclusive. Potency is read from the fitted curve at half-maximal effect.

SMILES	KB-3-1 cytotox	MCF10A rerep	HT1080 IDH1KD tx	HT1080-NT tox	SW480 rereplic	KB-V1 MDR tox
N#CCC(=O)N/N=C/c1cn(Cc2cccc3ccccc23)c2ccccc12	?	5.17µM*	10.3µM*	?	14.6µM*	i
C#CCN(C[C@@H]1[C@@H](OC(=O)NCc2ccc(OC)c(OC)c2)[C@@H](OC(=O)NCc2ccc(OC)c(OC)c2)Cn2c(=O)n(CCCCCC)c(=O)n21)S(=O)(=O)c1ccc(C)cc1	i	·	10.6%	0.3%	·	?
COc1ccc(-c2ccc3ncnc(NCc4cccs4)c3c2)cc1	?	·	·	·	·	i
O=C(CCCN=C1NS(=O)(=O)c2ccccc21)OCC(=O)c1ccccc1Cl	i	3.66µM*	5.4%	5.4%	-4.3%	i
Cc1cc(F)ccc1NC(=O)C1CCN(C(=O)Nc2ccccc2)CC1	i	?	0.6%	3.7%	-62.1%	i
CCOc1cc(CN2CCN(c3ncccn3)CC2)ccc1OC	i	1.2%	9.0%	4.0%	-1.9%	i
c1ccc(CNc2ncnc3c2cnn3Cc2ccccc2)cc1	?	26.8%	7.94µM*	7.94µM*	0.8%	?
CC(C)C(=O)N1CCN(c2ccccc2NC(=O)COc2ccccc2)CC1	i	9.5%	3.5%	-7.8%	3.0%	?
CCCC(=O)NNc1c2ccccc2nc2ccccc12	i	-8.7%	9.0%	-1.3%	-9.5%	16.4µM*
C/C(=N/Nc1nc(C)cc(C)n1)c1ccc(Br)cc1	i	-7.3%	-20.1%	-9.5%	?	?
Cc1ccc(O)c(C(=O)c2cnc3c(c2)CN(C)C(=O)N3)c1	?	?	?	?	?	7.94µM*
CN(C(=O)COC(=O)c1ccccc1OCC(=O)Nc1ccc(Br)cc1)c1ccccc1	·	·	-12.9%	-20.4%	·	·
COc1ccc(-c2nc(-c3cccc(C)c3)nc(N3CCN(C)CC3)c2C#N)cc1	5.8µM*	?	-0.3%	0.1%	?	4.61µM*
O=C(c1ccccc1NS(=O)(=O)c1ccc2c(c1)OCCO2)N1CCOCC1	i	6.51µM*	3.1%	3.1%	11.6µM*	i
Nc1ncnc2c1C(c1ccccc1)c1c(ccc3ccccc13)O2 (configuration not stated)	i	22.4%	·	·	-13.1%	i
CCOC(=O)COc1ccc2c(C#N)c3ccccn3c2c1	i	20.6µM*	-1.4%	12.4%	?	i
COc1ccc(NC(=O)CN2CCN(C(C)=O)CC2)cc1S(=O)(=O)N1CCOCC1	i	2.6%	16.6%	4.0%	?	i
COc1ccc(-c2coc3cc4oc(=O)cc(C)c4cc23)cc1F	i	5.17µM*	18.5%	11.2%	?	?
Cc1[nH]c2c(C)cccc2c1CCNC(=O)c1ccc2c(c1[N+](=O)[O-])C(=O)c1ccccc1C2=O	?	7.94µM*	20.6µM*	16.4µM*	18.4µM*	i
CCOc1ccc(N2C(N)=NC(N)=NC2(C)C)cc1	?	7.31µM*	10.3µM*	?	-4.6%	i
CCn1c(=N)n(CC(O)COc2ccc(C)cc2)c2ccccc21 (configuration not stated)	i	-37.6%	?	?	?	i
O=C(CN(c1ccc(Cl)cc1)S(=O)(=O)c1ccc(Cl)c([N+](=O)[O-])c1)NCCc1ccc(F)cc1	i	3.66µM*	16.9%	11.7%	6.4%	i
COc1ccccc1C(C[N+](=O)[O-])c1c(N)n(C)c(=O)n(C)c1=O (configuration not stated)	?	?	?	?	?	7.31µM*
O=c1c2c(nc3c(-c4ccccc4)c[nH]n13)CCCC2	20.6µM*	-0.7%	-8.4%	-6.1%	2.7%	?
O=C(NCCOc1ccccc1)c1n[nH]c(=O)c2ccccc12	i	19.7%	?	-0.4%	-3.2%	23.1µM*
SMILES	KB-3-1 cytotox	MCF10A rerep	HT1080 IDH1KD tx	HT1080-NT tox	SW480 rereplic	KB-V1 MDR tox
Cc1ccc(CNC(=O)CCCn2c(=O)c3ccccc3n(Cc3ccc(Cl)cc3)c2=O)cc1	i	·	·	·	·	i
C1=Nc2ccccc2/C1=C/c1ccccc1	?	·	·	·	·	i
Cc1ccc(S(=O)(=O)Nc2ccccc2CNc2ncc(Br)cc2Br)cc1	?	-2.7%	-9.0%	-13.2%	?	2.91µM*
COC(=O)C1CCN(S(=O)(=O)c2cc3c4c(c2)CC(=O)N4CCC3)CC1	i	·	·	·	·	i
CC[C@@]12CCCN3CCc4c(n(c5ccccc45)C(=O)C1)[C@H]32	·	?	·	·	11.4µM*	·
CN(C(=O)COC(=O)C1CCN(S(=O)(=O)c2ccc3c(c2)OCCO3)CC1)C1CCS(=O)(=O)C1 (configuration not stated)	i	2.8%	-1.6%	3.5%	-12.5%	i
Cc1ccc(-c2nc3cnccn3c2Nc2ccccc2)o1	i	23.1µM*	6.7%	21.9%	?	?
CC1(C(=O)Nc2ccc3c(c2)OCO3)Cc2c(-c3ccc4c(c3)OCO4)ccnc2O1 (configuration not stated)	5.17µM*	·	2.06µM*	?	·	?
CCn1c(=O)c(C(=O)Nc2ncccc2O)c(O)c2ccccc21	i	?	-0.1%	-21.0%	5.4%	i
CCCCCCN1CCN(C2CN(Cc3cn(Cc4cccc(C(F)(F)F)c4)nn3)S(=O)(=O)C2)CC1 (configuration not stated)	i	·	-24.2%	?	·	i
COc1cccc2sc(Nc3nnc(-c4ccc(F)cc4)o3)nc12	i	25.9µM*	-24.2%	-7.3%	?	i
Fc1cccc(F)c1-n1c(CN2CCOCC2)csc1=S	i	0.9%	1.9%	3.9%	24.5%	i
CCC12CCCN3CCc4c(n(c5ccccc45)C(O)(C(=O)OC)C1)C32 (configuration not stated)	i	1.0%	3.3%	-19.6%	-18.0%	i
CCCCc1ccc(NC(=S)NCc2cccnc2)cc1	?	?	12.1%	16.1%	-16.8%	14.6µM*
O=C(NC(=S)NCc1cccnc1)c1ccccc1[N+](=O)[O-]	i	0.6%	14.4%	0.3%	-32.4%	23.1µM*
COc1ccccc1N1C(N)=NC(N)=NC1(C)C	i	-2.2%	-6.8%	0.7%	-4.6%	i
